Results published in ChEMBL document CHEMBL4513216, “Probing the Open Global Health Chemical Diversity Library for Multistage-Active Starting Points for Next-Generation Antimalarials” (ACS Infect Dis, 2020).
The whole screen tested about 69,000 compounds, of which about 8,600 (12%) showed an effect of 50% or more. The full list was thinned out, with strong results kept by preference.

Test system: Plasmodium berghei
Test: Screen against P. berghei liver stage (PbLuc), transformed with Luciferase, at 10uM
Type: functional, HepG2
Details: tested at 10 uM

SMILES	INHIBITION
Cn1ccnc1CN1CCC2(CC(=O)N(c3cccc(F)c3)C2)C1 (stereo not given)	25.3%
Cc1cc(CNC(=O)C(c2ccc(F)cc2)N(C)C)n[nH]1 (stereo not given)	37.3%
CCCc1cc(N2CCCC2Cn2nc(C)cc2C)n2ncnc2n1 (stereo not given)	-48.1%
O=C(NCCc1nncn1C1CC1)c1cc2ccccn2c1	-22.3%
CCCS(=O)(=O)N1CCC2(CC1)CN(c1ccccn1)CCO2	0%
CCC(=O)N1CCC2(CC1)CC(N1CCOCC1)c1cc(C)ccc12 (stereo not given)	61.8%
O=C(NCCOc1ncc(Cl)cc1Cl)c1ccoc1	24.6%
Cn1nnc2c1CCN(Cc1nccs1)C2COCc1ccccc1 (stereo not given)	15.9%
CCCNC(=O)c1ccc(S(=O)(=O)NCC2(O)CCCNC2)cc1 (stereo not given)	43.4%
CCc1ccc(CN2C[C@@H](c3nc(C)no3)C[C@H]3OCC[C@H]32)o1	-2.72%
COCCNC(=O)c1cc(OC)c2ccoc2c1	27.7%
Cc1cccc(CN2CC[C@@H]3[C@@H]2CCN3C(=O)c2cnoc2C)n1	-17%
O=S(=O)(CC1CCCN1S(=O)(=O)C1CC1)c1ccccc1 (stereo not given)	7.77%
CN(C)C(=O)c1cccc(C2CCN(c3ncccn3)CC2)n1	-19.7%
CN(C)S(=O)(=O)NC1CCCc2c1cnn2-c1ccc(C(C)(C)C)cc1 (stereo not given)	58.8%
Cc1nn(C(C)C)c(C)c1CN1CCN(C2CCCCC2)C(=O)C1	5.1%
CCC(C)Nc1ccc(-c2nc(-c3cccc(OC)c3OC)no2)cn1 (stereo not given)	33.9%
Cc1csc2c(N3CCC(NCCc4ccnn4C)CC3)ncnc12	53.6%
CC(C)=CCCC1(C)C=Cc2c(cc(C)n(CC(=O)O)c2=O)O1 (stereo not given)	18.3%
Cc1ccc(C)c(C(=O)N2CCN(C(=O)Cc3ccccn3)CC2)c1	29.7%
Cc1csc2ncc(-c3ccnc(N4CCC[C@H](C(N)=O)C4)n3)c(=O)n12	64.9%
OCCN(Cc1ccncc1)CC1(c2ccc(Cl)cc2)CC1	46.2%
CC(=O)NC1CCCN(Cc2ccc(-n3ccnc3)cc2)C1 (stereo not given)	65.6%
CSc1ccc(-c2nc(CN3C[C@@H](C)NC[C@@H]3C)c(C)o2)cc1	24%
N#Cc1ncn(Cc2c(F)cccc2Cl)n1	64.4%
CC(C)(C)C(=O)N1CCC(c2nc(O)cc(-c3ccncc3)n2)CC1	11.1%
Cn1ccnc1C1CCN(C(=O)COCC(F)(F)C(F)F)CC1	59.1%

SMILES	INHIBITION
COCCN1C[C@@H]2[C@@H](OC)CCN(Cc3cccs3)[C@@H]2C1	16.8%
CC(C)(C)C(=O)N1C[C@H](c2ccsc2)[C@H]2CN(C3CCCCC3)CC[C@H]21	50.8%
CC(CS(C)(=O)=O)N(C(=O)CCc1ccc(Cl)s1)C1CC1 (stereo not given)	31.5%
CC(O)C1CCN(Cc2cnc3c(-c4ccccc4)cnn3c2)CC1 (stereo not given)	63.6%
CN(CCc1cn[nH]c1)C(=O)CCc1ccc(Cl)cc1	49%
COc1cccc(-c2c[nH]c(C3CCCN3)n2)c1 (stereo not given)	-8.45%
Cc1cc(NC(=O)N2CCOC(C(N)=O)C2)ccc1Br (stereo not given)	-62.8%
Cc1cnc(CN(C)C2CCN(CCn3cc(C#N)cn3)C2)o1 (stereo not given)	44.8%
O=c1cc(-c2ccc(F)cc2)nc2n1CCCCC2	7.25%
CC(NCCN1CCC(N(C)C)CC1)c1ccc(F)cc1N(C)C (stereo not given)	40.6%
COCC1Cn2nnc(-c3cnn(C)c3)c2CN1Cc1ccc(C)o1 (stereo not given)	-1.12%
c1cnc(-c2cnc(N3CCSCC3)nc2C2CCCO2)cn1 (stereo not given)	27.9%
CCn1nc2c(cc1=O)CN(Cc1nc(C)c3ccccc3n1)CC2	-3.72%
CN1CCOC(CNCCOc2cccc(C#N)c2)C1 (stereo not given)	66.7%
CCn1ccnc1CN1CCN(C(C)C(=O)N2CCCCCC2)CC1 (stereo not given)	30.6%
NC1(C(=O)NCCC2CN(Cc3ccco3)CCO2)CCCC1 (stereo not given)	20%
COc1ccccc1CN(Cc1nc(Cc2ccccc2)no1)C1CC1	21.3%
O=c1[nH]cnc2c1CCN(S(=O)(=O)c1ccc(Cl)cc1)C2	36.2%
Cc1ccc(CN2CCc3c(nc4cc(C5CC5)nn4c3O)C2)s1	44.3%
Cc1ccc(CC(=O)N2CCCC(c3n[nH]c4nccnc34)C2)cc1 (stereo not given)	44.8%
CC(C)NC(=O)c1cc2c(s1)CCN2C(=O)CN(C)C	8.67%
O=C(c1ccc(N2CCOCC2)cc1)N1CCCC(n2ccnc2)C1 (stereo not given)	41.415%
Cc1cc(CN2C[C@@H](N3CCN(C)CC3)[C@H]3OCCC[C@H]32)oc1C	-30%
O=S(=O)(Cc1cccc(Cl)c1)CC(O)Cn1cccn1 (stereo not given)	57.5%
Cc1nc(C(F)(F)F)nc(N2CCC(O)(C(=O)O)CC2)c1C	24.4%
O=C([C@H]1CCCN1)N1CC2(CCNCC2)c2cc(Cl)ccc21	58.3%
CCN1CC(C(=O)NCc2noc(Cc3ccccc3)n2)CCC1=O (stereo not given)	17.6%

SMILES	INHIBITION
Cc1ccc(C(=O)NCCCNS(C)(=O)=O)cc1-n1cccc1	51.3%
Cc1ccccc1N(CC(=O)NCCc1nnc2n1CCC2)S(C)(=O)=O	-9.51%
Cc1ccn(-c2ccnc(N3CCSCC3)n2)n1	30%
CNc1ccc(CC2CCCN(Cc3c[nH]cn3)C2)nn1 (stereo not given)	36.9%
Cc1nn(C2CCS(=O)(=O)C2)c(O)c1Cc1ccccc1 (stereo not given)	36.9%
CNCC(=O)Nc1cccc(-c2cnc(NCCO)nc2)c1	23.4%
CCc1nc(N2CCCC(O)(CO)CC2)ncc1C (stereo not given)	-119%
COCc1nc2cc(NCc3ccc(CO)o3)ccc2o1	90.2%
Cc1nc(Nc2ccccn2)cc(C2CCCN2C2CCOCC2)n1 (stereo not given)	20.8%
c1cnn(CCCO[C@@H]2CC[C@H]3[C@H]2OCCN3CC2CCOCC2)c1	26.3%
N#Cc1nccnc1N1CCC(Cc2ccccc2)C1 (stereo not given)	0.672%
Cc1nnc([C@]23COC[C@H]2CN(Cc2cccs2)C3)o1	27.5%
Cc1ccoc1C(=O)N(CCN(C)C)Cc1ccccn1	-31.4%
CCc1cnc(CN(C)C2CCN(CCS(C)(=O)=O)C2)o1 (stereo not given)	36.8%
Cc1cccc(NC(=O)c2cncc(C3CCNCC3)n2)n1	15.5%
Cc1nc(N2CCC(CC(=O)N3CCCC3)CC2)c2cnn(C)c2n1	31.2%
CNC(=O)C1CN(c2ncccn2)CCN1Cc1ccccc1 (stereo not given)	19.3%
O=C(COc1ccc(Cl)cc1Cl)N1CCCSCC1CN1CCOCC1 (stereo not given)	60.1%
COCCCNC(=O)Nc1ccc(F)c(C(N)=O)c1	-23.9%
CC(=O)c1cnc(NCCCN2CCOCC2)nc1C	-4.96%
Cc1ccc([C@@]2(O)CC[C@@H]3CN(S(=O)(=O)c4cn(C)nc4C)C[C@@H]32)cc1	32.8%
O=C(c1cnccn1)N1CCN2C[C@H](OCc3ccccc3F)C[C@H]2C1	59.8%
Cc1nc(N2CCC3(CCOC3)C2)c2cc[nH]c2n1 (stereo not given)	71.1%
COCCN1CCO[C@@H]2CN(C(=O)NCc3cccnc3)CC[C@@H]2C1	29.8%
O=C(NCc1cccnc1-n1cncn1)c1cc(Cl)ccn1	38.5%
COC(=O)NCC(=O)N1CCCC1c1nc(-c2ccccc2F)c[nH]1 (stereo not given)	60.3%
CC(=O)Nc1c(C)noc1C=Cc1ccc(C)c(S(=O)(=O)NC2CC2)c1	11.6%

SMILES	INHIBITION
Cc1c[nH]c(C2CN(Cc3ccccc3C(=O)O)CCO2)n1 (stereo not given)	26.7%
CCCc1nnc(NC(=O)NC(CCO)c2cccs2)s1 (stereo not given)	-26.8%
O=C(NCc1ccccc1F)N1CCCCC1C1OCCO1 (stereo not given)	-6.88%
COc1cccc(C(NCc2ccc(SC)cc2)c2nccn2C)c1 (stereo not given)	51.2%
c1ccc(-c2ccc3nc(C4CCN(CC5CC5)CC4)nn3c2)cc1	6.8%
CC(C)NC(=O)c1ccc2nnc(C3CCN(C(=O)NC(C)C)C3)n2c1 (stereo not given)	8.85%
Cc1ccccc1-n1ncc(C(C)N)c1C (stereo not given)	58.4%
CC(C)CNC(=O)Cn1ccc2ccccc21	25.7%
CC(C)c1nnc2ccc(N3CCC(C(=O)O)CC3)nn12	-9.3%
CN1CC(=O)N(c2ccsc2)CC12CCN(S(=O)(=O)c1ccccc1)C2 (stereo not given)	-41.4%
O=C(c1cscn1)N1CCC2(CC1)CN(c1ccccn1)CCO2	34.6%
CCc1nnc(C(C)N2CCC(NC(=O)C3CCCCC3)CC2)o1 (stereo not given)	11.3%
O=c1cc(CN(Cc2ccco2)C2CC2)nc2ccc(Br)cn12	9.65%
CC(C)Cn1cnc2ccc(NC(=O)CCCn3cccn3)cc2c1=O	13.2%
COc1ccc2c(c1)C(=O)NC1(CC2)CCN(Cc2cccnc2)C1 (stereo not given)	2.1%
c1ccc(OCc2n[nH]c3c2CN(CC2CC2)C3)nc1	-23.3%
COCc1ccc(C(=O)NCCCNc2ccc(C(F)(F)F)cn2)cc1	24.15%
Cn1cc(CN2CCOC3(CCCN(C(=O)c4ccco4)C3)C2)cn1 (stereo not given)	8.47%
CCN1CC(C(=O)NCCn2cccc2)CCC1=O (stereo not given)	44.8%
Cc1nonc1CN(C)Cc1cnn(-c2ccc(F)cc2)c1	-23.4%
CCn1nc(C)c(CCNC(=O)c2cccc(-n3cccn3)c2)c1C	72.5%
O=C(Cn1ccnc1)N(CCO)CCSc1ccc(Cl)cc1	9.41%
Cc1ccc2c(n1)N(C)CCN(C(=O)C1CC1)C2	7.84%
COc1ccc(C[C@H]2CN(C(=O)c3ccn(C)n3)CC[C@H]2OC)cc1	-7.28%
